{"source": "PubChem BioAssay (EPA / NIEHS)", "key": {"[1]": {"target": "human Phosphoinositide 3-kinase alpha (PI3Ka), PIK3CA (gene 5290) (UniProt P42336)", "sequence (P42336 whole entry, looked up)": "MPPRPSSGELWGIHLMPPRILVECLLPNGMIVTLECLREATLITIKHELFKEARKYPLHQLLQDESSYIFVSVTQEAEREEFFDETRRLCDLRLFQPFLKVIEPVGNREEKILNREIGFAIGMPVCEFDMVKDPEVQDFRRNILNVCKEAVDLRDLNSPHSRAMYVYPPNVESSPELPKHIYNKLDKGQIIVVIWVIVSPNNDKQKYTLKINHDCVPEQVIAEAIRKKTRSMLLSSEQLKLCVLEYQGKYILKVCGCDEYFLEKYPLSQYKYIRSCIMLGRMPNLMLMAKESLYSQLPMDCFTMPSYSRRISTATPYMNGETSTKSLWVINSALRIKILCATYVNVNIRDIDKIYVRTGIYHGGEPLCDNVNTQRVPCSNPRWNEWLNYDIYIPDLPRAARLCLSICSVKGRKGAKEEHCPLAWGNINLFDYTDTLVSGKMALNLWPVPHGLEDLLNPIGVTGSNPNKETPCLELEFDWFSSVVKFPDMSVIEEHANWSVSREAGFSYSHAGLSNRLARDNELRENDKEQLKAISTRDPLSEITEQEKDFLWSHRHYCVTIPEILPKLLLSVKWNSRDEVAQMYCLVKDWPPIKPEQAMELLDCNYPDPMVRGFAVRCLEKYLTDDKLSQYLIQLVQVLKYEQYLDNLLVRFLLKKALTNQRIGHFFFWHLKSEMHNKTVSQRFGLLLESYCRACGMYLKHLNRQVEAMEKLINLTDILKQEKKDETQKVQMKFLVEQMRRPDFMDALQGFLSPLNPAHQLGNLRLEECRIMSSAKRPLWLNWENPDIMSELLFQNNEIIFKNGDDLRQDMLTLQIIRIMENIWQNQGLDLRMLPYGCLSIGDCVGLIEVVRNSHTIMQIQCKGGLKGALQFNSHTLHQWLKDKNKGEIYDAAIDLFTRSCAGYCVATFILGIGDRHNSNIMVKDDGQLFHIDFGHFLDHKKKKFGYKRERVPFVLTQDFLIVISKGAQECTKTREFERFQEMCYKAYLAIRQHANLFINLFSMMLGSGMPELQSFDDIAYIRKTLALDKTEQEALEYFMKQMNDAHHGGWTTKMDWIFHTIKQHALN", "experiment": "NVS_ENZ_hPI3Ka: NovaScreen (NVS) Enzymatic Assay for human Phosphoinositide 3-kinase alpha (PI3Ka) (AID 2283196)", "experimental": "NVS_ENZ_hPI3Ka is a biochemical, single-readout assay that uses extracted gene-proteins in a cell-free assay. Measurements were taken 1 hour after chemical dosing in a 384-well plate.NVS_ENZ_hPI3Ka is one of one assay component(s) measured or calculated from the NVS_ENZ_hPI3Ka assay. It is designed to make measurements of enzyme activity, a form of enzyme reporter, as detected with fluorescence intensity signals by Fluorescence and electrophoretic mobility shift technology.Data from the assay component NVS_ENZ_hPI3Ka was analyzed into 1 assay endpoint. This assay endpoint, NVS_ENZ_hPI3Ka, was analyzed in the positive analysis fitting direction relative to DMSO as the negative control and baseline of activity. Using a type of enzyme reporter, loss-of-signal activity can be used to understand changes in the enzymatic activity as they relate to the gene PIK3CA. Furthermore, this assay endpoint can be referred to as a primary readout, because this assay has produced multiple assay endpoints where this one serves a enzymatic activity function. To generalize the intended target to other relatable targets, this assay endpoint is annotated to the kinase intended target family, where the subfamily is phosphoinositol kinase. […]"}, "[2]": {"target": "PPP2CA (gene 5515) (UniProt P67775)", "experiment": "NVS_ENZ_hPPP2CA: NovaScreen (NVS) Enzymatic Assay for human Protein Phosphatase 2 Aatalytic subunit Alpha (PPP2CA) (AID 2283199)", "experimental": "(§1) NVS_ENZ_hPPP2CA is a biochemical, single-readout assay that uses extracted gene-proteins in a cell-free assay. Measurements were taken 1.33 hours after chemical dosing in a 384-well plate.NVS_ENZ_hPPP2CA is one of one assay component(s) measured or calculated from the NVS_ENZ_hPPP2CA assay. It is designed to make measurements of enzyme activity, a form of enzyme reporter, as detected with fluorescence intensity signals by Fluorescence and electrophoretic mobility shift technology.Data from the assay component NVS_ENZ_hPPP2CA was analyzed into 1 assay endpoint. This assay endpoint, NVS_ENZ_hPPP2CA, was analyzed in the positive analysis fitting direction relative to DMSO as the negative control and baseline of activity. Using a type of enzyme reporter, loss-of-signal activity can be used to understand changes in the enzymatic activity as they relate to the gene PPP2CA. Furthermore, this assay endpoint can be referred to as a primary readout, because this assay has produced multiple assay endpoints where this one serves a enzymatic activity function. To generalize the intended target to other relatable targets, this assay endpoint is annotated to the phosphatase intended target family, where the subfamily is serine/threonine phosphatase. […]"}, "[3]": {"target": "Tyrosine-protein phosphatase non-receptor type 11 (Homo sapiens) (UniProt Q06124)", "sequence (Q06124 whole entry, looked up)": "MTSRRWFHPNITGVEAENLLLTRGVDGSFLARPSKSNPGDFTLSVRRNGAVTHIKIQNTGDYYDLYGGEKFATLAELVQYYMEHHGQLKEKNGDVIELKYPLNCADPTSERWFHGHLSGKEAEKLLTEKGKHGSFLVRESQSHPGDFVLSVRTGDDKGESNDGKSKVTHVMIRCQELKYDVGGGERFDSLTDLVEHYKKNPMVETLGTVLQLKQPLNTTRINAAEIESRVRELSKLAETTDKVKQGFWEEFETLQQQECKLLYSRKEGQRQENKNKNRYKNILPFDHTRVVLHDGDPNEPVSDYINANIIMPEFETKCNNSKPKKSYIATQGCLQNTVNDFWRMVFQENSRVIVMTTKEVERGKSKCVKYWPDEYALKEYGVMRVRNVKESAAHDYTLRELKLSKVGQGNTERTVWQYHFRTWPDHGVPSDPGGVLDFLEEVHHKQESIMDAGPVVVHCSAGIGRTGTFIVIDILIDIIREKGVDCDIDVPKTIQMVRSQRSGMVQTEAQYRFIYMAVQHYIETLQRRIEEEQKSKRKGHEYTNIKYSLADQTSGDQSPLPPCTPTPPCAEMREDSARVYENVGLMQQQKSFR", "experiment": "NVS_ENZ_hPTPN11: NovaScreen (NVS) Enzymatic Assay for human Protein Tyrosine Phosphatase Non-receptor Type 11 (PTPN11) (AID 2283202)", "experimental": "as §1, with “NVS_ENZ_hPTPN11” for “NVS_ENZ_hPPP2CA”, “0.5 hour” for “1.33 hours”, “plate.NVS_ENZ_hPTPN11” for “plate.NVS_ENZ_hPPP2CA”, “NVS_ENZ_hPTPN11,” for “NVS_ENZ_hPPP2CA,”, “PTPN11.” for “PPP2CA.”, “non-receptor tyrosine” for “serine/threonine”"}, "[4]": {"target": "Tyrosine-protein phosphatase non-receptor type 12 (Homo sapiens) (UniProt Q05209)", "sequence (Q05209 whole entry, looked up)": "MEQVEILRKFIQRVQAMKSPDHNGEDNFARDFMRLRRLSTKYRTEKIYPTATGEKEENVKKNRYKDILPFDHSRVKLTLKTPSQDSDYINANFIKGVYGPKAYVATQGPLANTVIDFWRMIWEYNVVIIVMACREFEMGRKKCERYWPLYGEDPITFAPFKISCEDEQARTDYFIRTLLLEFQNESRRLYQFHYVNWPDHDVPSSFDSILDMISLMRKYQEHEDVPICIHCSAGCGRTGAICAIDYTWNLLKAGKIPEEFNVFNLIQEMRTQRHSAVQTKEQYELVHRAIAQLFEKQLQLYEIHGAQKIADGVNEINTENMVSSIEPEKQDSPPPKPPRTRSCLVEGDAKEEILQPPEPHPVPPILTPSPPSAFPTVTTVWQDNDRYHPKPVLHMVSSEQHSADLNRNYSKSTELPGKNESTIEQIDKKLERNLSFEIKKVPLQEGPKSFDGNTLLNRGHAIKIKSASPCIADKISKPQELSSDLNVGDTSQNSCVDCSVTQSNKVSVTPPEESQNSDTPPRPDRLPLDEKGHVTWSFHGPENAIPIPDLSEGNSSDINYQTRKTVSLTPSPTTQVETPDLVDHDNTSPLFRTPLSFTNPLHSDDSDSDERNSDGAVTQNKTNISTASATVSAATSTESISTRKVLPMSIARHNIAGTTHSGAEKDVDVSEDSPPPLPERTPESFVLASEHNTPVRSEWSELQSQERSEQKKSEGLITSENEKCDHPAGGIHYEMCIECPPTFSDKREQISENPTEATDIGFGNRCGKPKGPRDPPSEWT", "experiment": "NVS_ENZ_hPTPN12: NovaScreen (NVS) Enzymatic Assay for human Protein Tyrosine Phosphatase Non-receptor Type 12 (PTPN12) (AID 2283204)", "summary_of_the_method": "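Single-concentration duplicates (25 uM) preceded singleton concentration-response up to 50 uM for chemicals passing threshold. Cell-free recombinant PTPN12 activity was read 1.33 h after dosing via fluorescence after mobility-shift separation; loss of signal versus DMSO.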"}, "[5]": {"target": "Tyrosine-protein phosphatase non-receptor type 13 (Homo sapiens) (UniProt Q12923)", "sequence (Q12923 whole entry, looked up)": "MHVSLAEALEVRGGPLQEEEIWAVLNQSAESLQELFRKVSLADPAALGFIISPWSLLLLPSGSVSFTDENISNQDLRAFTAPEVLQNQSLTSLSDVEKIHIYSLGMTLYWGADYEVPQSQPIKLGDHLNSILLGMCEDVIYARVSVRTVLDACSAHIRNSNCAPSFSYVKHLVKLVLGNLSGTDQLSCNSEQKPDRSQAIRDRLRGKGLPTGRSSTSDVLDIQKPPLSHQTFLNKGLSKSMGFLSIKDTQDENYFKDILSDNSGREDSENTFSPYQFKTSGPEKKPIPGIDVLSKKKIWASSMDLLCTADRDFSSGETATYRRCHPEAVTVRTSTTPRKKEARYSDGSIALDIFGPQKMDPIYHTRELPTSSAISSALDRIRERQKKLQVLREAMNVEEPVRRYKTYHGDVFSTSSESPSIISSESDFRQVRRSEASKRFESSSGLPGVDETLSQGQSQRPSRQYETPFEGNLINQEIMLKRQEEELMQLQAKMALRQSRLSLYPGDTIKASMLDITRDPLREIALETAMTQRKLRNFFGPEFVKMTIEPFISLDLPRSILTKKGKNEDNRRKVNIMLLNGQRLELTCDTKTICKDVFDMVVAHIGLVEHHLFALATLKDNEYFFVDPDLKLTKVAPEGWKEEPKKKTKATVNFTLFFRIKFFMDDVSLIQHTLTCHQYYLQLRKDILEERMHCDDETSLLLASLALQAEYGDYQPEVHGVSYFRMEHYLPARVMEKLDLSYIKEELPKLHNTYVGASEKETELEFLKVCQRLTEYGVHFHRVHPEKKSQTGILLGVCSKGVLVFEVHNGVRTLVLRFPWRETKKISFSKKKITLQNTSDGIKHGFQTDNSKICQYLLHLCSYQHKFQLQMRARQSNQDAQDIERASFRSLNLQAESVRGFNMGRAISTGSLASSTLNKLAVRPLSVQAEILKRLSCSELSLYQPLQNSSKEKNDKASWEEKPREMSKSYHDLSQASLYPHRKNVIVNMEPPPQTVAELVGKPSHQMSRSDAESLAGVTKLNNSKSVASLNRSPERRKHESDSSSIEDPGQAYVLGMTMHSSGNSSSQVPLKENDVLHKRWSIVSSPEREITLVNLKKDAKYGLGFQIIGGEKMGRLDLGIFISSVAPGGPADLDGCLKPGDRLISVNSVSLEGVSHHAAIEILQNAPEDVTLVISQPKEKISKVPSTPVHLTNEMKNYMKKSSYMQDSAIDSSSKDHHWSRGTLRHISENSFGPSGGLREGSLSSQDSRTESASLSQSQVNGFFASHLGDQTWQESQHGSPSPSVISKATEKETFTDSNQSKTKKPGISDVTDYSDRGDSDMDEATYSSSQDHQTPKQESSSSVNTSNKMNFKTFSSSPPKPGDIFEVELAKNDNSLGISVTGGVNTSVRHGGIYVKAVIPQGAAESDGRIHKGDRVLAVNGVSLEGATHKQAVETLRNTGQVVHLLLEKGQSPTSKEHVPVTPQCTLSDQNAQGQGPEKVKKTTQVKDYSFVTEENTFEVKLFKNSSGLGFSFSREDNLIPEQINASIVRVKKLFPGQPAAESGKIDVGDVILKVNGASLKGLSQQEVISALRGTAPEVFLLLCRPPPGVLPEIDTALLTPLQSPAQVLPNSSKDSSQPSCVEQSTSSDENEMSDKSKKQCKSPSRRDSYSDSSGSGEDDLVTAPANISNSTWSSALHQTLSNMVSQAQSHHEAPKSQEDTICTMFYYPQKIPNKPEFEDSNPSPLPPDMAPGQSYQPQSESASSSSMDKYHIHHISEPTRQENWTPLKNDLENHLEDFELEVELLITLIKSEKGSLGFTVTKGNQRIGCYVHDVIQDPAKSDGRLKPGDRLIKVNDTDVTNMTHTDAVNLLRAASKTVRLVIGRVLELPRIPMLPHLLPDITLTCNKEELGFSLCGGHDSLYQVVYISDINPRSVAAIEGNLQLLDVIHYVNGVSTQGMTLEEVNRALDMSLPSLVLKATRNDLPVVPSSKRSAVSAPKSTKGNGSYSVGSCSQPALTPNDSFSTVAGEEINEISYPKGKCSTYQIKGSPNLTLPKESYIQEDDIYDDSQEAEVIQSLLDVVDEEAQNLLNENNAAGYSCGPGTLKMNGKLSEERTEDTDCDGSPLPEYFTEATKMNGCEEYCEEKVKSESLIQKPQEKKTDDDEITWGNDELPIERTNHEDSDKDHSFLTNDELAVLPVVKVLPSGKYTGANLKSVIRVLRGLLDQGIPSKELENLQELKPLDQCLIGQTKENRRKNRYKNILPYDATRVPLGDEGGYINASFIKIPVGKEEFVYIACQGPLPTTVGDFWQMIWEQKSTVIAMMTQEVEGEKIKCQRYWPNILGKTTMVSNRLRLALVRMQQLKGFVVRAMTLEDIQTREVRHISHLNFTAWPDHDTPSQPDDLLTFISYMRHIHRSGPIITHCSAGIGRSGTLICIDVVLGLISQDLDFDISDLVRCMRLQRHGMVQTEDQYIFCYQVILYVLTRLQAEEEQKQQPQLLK", "experiment": "NVS_ENZ_hPTPN13: NovaScreen (NVS) Enzymatic Assay for human Protein Tyrosine Phosphatase Non-receptor Type 13 (PTPN13) (AID 2283205)", "summary_of_the_method": "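Screened first at a single 25 uM in duplicate; compounds passing the threshold (e.g. 30% inhibition) were rerun in concentration series, top 50 uM. Recombinant enzyme, fluorescent substrate, mobility-shift separation, 0.5 h read. Data fitted as inhibition relative to DMSO.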"}}, "note": "Inconclusive results are not listed. Active and inactive are the calls of the source. The calls were made as follows: active = hit-call score of the fitted dose curve at least 0.9, where 1 is the maximum; inconclusive = response in the unintended direction; inactive = score below 0.9.", "data": [{"smiles": "O=C(O)c1c(Cl)ccc2cc(Cl)cnc12", "values": [{"measurement": "outcome", "setting": "[1]", "value": "inactive"}]}, {"smiles": "N#CN=C1SCCN1Cc1ccc(Cl)nc1", "values": [{"measurement": "outcome", "setting": "[2]", "value": "inactive"}]}, {"smiles": "CC(C)N1C(=O)c2ccccc2NS1(=O)=O", "values": [{"measurement": "outcome", "setting": "[3]", "value": "inactive"}]}, {"smiles": "CCCC(=NOCC)C1=C(O)CC(CC(C)SCC)CC1=O", "note": "(stereo unspecified)", "values": [{"measurement": "outcome", "setting": "[4]", "value": "inactive"}, {"measurement": "outcome", "setting": "[5]", "value": "inactive"}]}, {"smiles": "CC(C)=CC1C(C(=O)OCc2coc(Cc3ccccc3)c2)C1(C)C", "note": "(stereo unspecified)", "values": [{"measurement": "outcome", "setting": "[4]", "value": "inactive"}]}]}
